Data as given in PubChem BioAssay (NCI).
The panel holds about 79,000 compounds, 15% with a hit somewhere; the sample as a whole holds those more often. Calls of active or inactive are those of the source. No stated cut-off is given here; in the data, active means growth inhibition above about 70%; inactive means the rest.

Assay: NCI Yeast Anticancer Drug Screen. Data for the wt2 strain (AID 169);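 further: 0% = growth of vehicle-treated yeast cultures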
Details: S. cerevisiae wt2 strain growth inhibition, hits give high values
Description: Growth inhibition of yeast strains with defined genetic alterations is measured as a screen for potential anti-cancer activity. Selected strains with alterations in DNA damage repair or cell cycle control were exposed to compounds and growth inhibition was measured relative to vehicle treated controls. The strain used in this assay is wt2

Measured: growth inhibition

COc1nc2c(c(=O)n1C)N=C(c1ccccc1)[C@H](C(CC(=O)c1ccccc1)c1ccccc1)C(c1ccccc1)N2 (stereo not given in full)
inactive: at 1.2 µM -8% | at 3.7 µM -8% | at 11.0 µM -7% | at 33.0 µM 22% | at 100.0 µM 46%

O=C1C=C(Cl)C(=O)C(c2ccc(Cl)cc2)=C1
inactive: at 1.2 µM -27% | at 3.7 µM -9% | at 11.0 µM 13%
active: at 33.0 µM 94% | at 100.0 µM 96%

CCCCN(CCCC)CCC(O)c1cc2c(Cl)cc(Cl)cc2c2cc(C(F)(F)F)ccc12 (stereo not given)
inactive: at 1.2 µM -46% | at 3.7 µM 18%
active: at 11.0 µM 98% | at 33.0 µM 96% | at 100.0 µM 90%

CCCCN(CCCC)C(=O)/C=C/c1ccccc1
inactive: at 1.2 µM 6% | at 3.7 µM -4% | at 11.0 µM 12% | at 33.0 µM 47%
active: at 100.0 µM 97%

COc1cc2cc3c4cc(OC)c(OC)cc4cc[n+]3c(C)c2cc1OC
inactive: at 1.2 µM -30% | at 3.7 µM -28% | at 11.0 µM -35% | at 33.0 µM -31% | at 100.0 µM -22%

O=C1CSC(c2cccc(Cl)c2)N1c1ccc(-c2ccc(-n3c(-c4ccccc4)nc4ccccc4c3=O)cc2)cc1 (stereo not given)
inactive: at 1.2 µM 0% | at 3.7 µM -2% | at 11.0 µM 0% | at 33.0 µM 15% | at 100.0 µM 39%

c1ccc(-c2cnc3ccccc3c2)cc1
inactive: at 1.2 µM -4% | at 3.7 µM -3% | at 11.0 µM -5% | at 33.0 µM -6%
active: at 100.0 µM 98%

CCc1c(Cl)c(C)cc(O)c1Cl
inactive: at 1.2 µM -35% | at 3.7 µM -30% | at 11.0 µM -26% | at 33.0 µM -9%
active: at 100.0 µM 92%
